Assay outcomes (PubChem BioAssay)
An excerpt weighted towards active compounds, which were near 0.65% of everything screened.
RN4220 kill – S. aureus RN4220 growth inhibition; OD600, 16 h; inhibition, % (no concentration beside the values); 330,000 tested, 0.33% active; AID 1259311; in the data active = inhibition above about 85%
BJeLR lethal – BJeLR cell viability loss | BJeLR (HRASV12) viability, CellTiter-Glo ATP luminescence, 48 h | inhibition, % (no concentration beside the values) | 300,000 tested, 0.17% active; in the data active = inhibition above about 50%
ugtP null kill – kills S. aureus RN4220 lacking UgtP | S. aureus RN4220 ugtP deletion, OD600 growth, 16 h | growth inhibition, % (concentration not given with the values) | 330,000 tested, 0.54% active; in the data active = growth inhibition above about 68%
A number is an active result; 0 = inactive; - = not tested or not shown.

SMILES	RN4220 kill	BJeLR lethal	ugtP null kill
C=CCn1c(SCc2c(C)noc2C)nc2sc3c(c2c1=O)CCCC3	0	0	0
Clc1ccc(CSC(Cn2ccnc2)c2ccc(Cl)cc2Cl)cc1 (stereo not given)	97	0	0
Cc1noc(C)c1C(=O)Nc1cccnc1	0	-	0
CCCCCCCC(=O)NNC(=O)c1c(O)c2ccccc2n(CCC)c1=O	98	0	0
Cc1ccc([N+](=O)[O-])cc1N(CC(=O)NC1CCCC1)S(C)(=O)=O	0	-	0
Cc1cc(-c2n[nH]c(=S)n2N=C/C(Cl)=C/c2ccccc2)n[nH]1	0	-	0
CC(C)=CCN1CCN(Cc2cccc3c2OCO3)CC1CCO (stereo not given)	0	0	0
CCOc1ccc(C(=O)NC(C)C2COc3ccccc3O2)cc1 (stereo not given)	0	0	0
COc1ccc(/C=C/C2=CCN(C)CC2)cc1	0	0	0
CCO[C@H]1OC(C(=O)NCc2ccccc2)=C[C@@H](C2CCCCC2)[C@@H]1CCCO	-	0	-
COc1ccc(N2CCN(CCCNC(=O)C3CCCN(S(=O)(=O)c4c(C)n[nH]c4C)C3)CC2)cc1 (stereo not given)	0	0	0
CC1CCc2cc(F)cc3c(=O)c(C(=O)O)cn1c23 (stereo not given)	97	0	99
O=C(CCl)N=c1sccn1Cc1ccccc1Cl	0	110	0
CCCCOC(=O)C[N+](C)(C)CCOC1CC2CCC1(C)C2(C)C (stereo not given)	0	0	88.8
Cc1ccc(NC(=S)NNC(=O)Nc2ccccc2)cc1	-	0	-
Cn1cccc1C=NNC(=O)C1COc2ccc(C(C)(C)C)cc2O1 (stereo not given)	0	-	0
Cc1ccc(NS(=O)(=O)c2ccc(NC(=O)CN(c3cc([N+](=O)[O-])ccc3C)S(C)(=O)=O)cc2)c(C)c1	0	65	0
COc1ccc(-c2sc3ccccc3c2-c2ccc(OCCN(C)C)cc2)cc1	101	-	100
O=c1c2ccccc2oc2cc(-c3ccc4[nH]ccc4c3)ccc12	88.1	0	88.2
O=c1c2c(-c3ccccc3)csc2nc2c3ccccc3c(NCCN3CCOCC3)nn12	91.1	0	0
O=[N+]([O-])c1c(NCCCO)cc(Sc2nc3ccccc3s2)c2nonc12	87	0	101
CCC(=O)N1CCc2cc(Br)cc(S(=O)(=O)N3CCCC(C(=O)NC(C)(C)C)C3)c21 (stereo not given)	0	0	0
CCOC(=O)c1oc2ccc(CNCCO)c(Cl)c2c1C	0	0	0
CN(C)C(CNC(=O)C1CCCN1C(=O)c1cccs1)c1ccccc1 (stereo not given)	0	-	0
CC(C)(C)C1CCC(C(=O)NCCc2ccc(S(N)(=O)=O)cc2)CC1 (stereo not given)	0	0	0
SMILES	RN4220 kill	BJeLR lethal	ugtP null kill
O=C1C2C(C(=O)N1N=Cc1cc([N+](=O)[O-])c(O)cc1O)C1C=CC2C12CC2 (stereo not given)	0	-	0
COCc1cc(C)nc(SC)c1C#N	0	0	0
CCOC(=O)/C=C(\C)Sc1cc(=O)oc2ccccc12	0	0	0
O=C(O)c1cccc(Nc2nc(-c3ccc([N+](=O)[O-])cc3)nc3ccccc23)c1	0	0	0
COc1ccc2c(=O)c(C(=O)NCCc3ccc(OC)c(OC)c3)c[nH]c2c1	0	0	0
COc1cccc(NC(=O)C(NCC2CCCCC2)c2ccccc2)c1 (stereo not given)	0	0	0
CCOC(=O)C(Cc1nc(OCc2ccccc2)cc(OCc2ccccc2)n1)=NO	0	-	87.4
Cc1cc(C)cc(NC(=O)Nc2ccccc2N2CCCCC2)c1	0	0	0
CC(=O)Nc1ccc(NC(=O)CN(c2cccc([N+](=O)[O-])c2)S(C)(=O)=O)cc1	0	69	0
COc1ccc(/C=N/NC(=O)c2[nH]c3ccc(Br)cc3c2-c2ccccc2)c(C(=O)O)c1OC	-	0	-
COc1ccc(C=C2C=C(C(C)(C)C)C(=O)C(C(C)(C)C)=C2)cc1OC	-	79.9	-
O=C(CSc1nnc(COc2cccc3ccccc23)o1)N1CCN(C(=O)c2ccco2)CC1	0	0	0
C=C(C)COc1ccc(-c2[nH]ncc2-c2ccc(OC)cc2)c(O)c1	0	0	0
CCC(C)(C)NC(=O)CN(C(=O)CNS(=O)(=O)c1ccccc1)c1ccccc1	0	0	0
CN(C)Cc1c(C(=O)N/N=C/c2cccnc2)nnn1-c1nonc1N	-	0	-
Fc1ccccc1C=NNc1ccc(Cl)nn1	0	-	0
c1cc2c(cc1C1CCCCC1)c1c3n2CCCNC3CCC1 (stereo not given)	88.6	0	87.1
COc1ccc(-c2coc3c(C)c4oc(=O)c(CC(=O)O)c(C)c4cc23)cc1	93	0	100
O=C(CN1C(=O)CSc2ccc(S(=O)(=O)N3CCOCC3)cc21)NCCCN1CCCCC1	0	0	0
Clc1ccc(C(c2ccc(Cl)cc2)n2cc[n+](CC(OCc3ccc(Cl)cc3Cl)c3ccc(Cl)cc3Cl)c2)cc1 (stereo not given)	100	-	100
O=C(NN=Cc1ccc([N+](=O)[O-])o1)c1ccc2c(c1)OCO2	87.7	-	97.7
COc1ccc(C2N(c3cccc(Cl)c3)C(=O)C3CCCN32)cc1 (stereo not given)	0	0	0
CC(=O)c1ccc(NC(=O)CSc2ccc3nnc(-c4cccnc4)n3n2)cc1	0	0	0
Cc1c(C(=O)NC(C)CCc2ccccc2)cccc1[N+](=O)[O-] (stereo not given)	0	0	0
COc1ccc(-c2csc(N=CN(C)C)n2)cc1OC	0	-	0
SMILES	RN4220 kill	BJeLR lethal	ugtP null kill
NC(CCCCc1ccccc1)c1cccc2ccccc12 (stereo not given)	-	0	-
CC(=O)n1cc(N(C(=O)CCl)c2ccccc2)c2ccccc21	0	100	0
O=C(Cc1ccccc1)NN=Cc1ccc(-c2ccc([N+](=O)[O-])cc2)o1	0	-	0
CCOC(=O)C1(CC2CC2)CCN(Cc2cc(Cl)c(O)c(OC)c2)CC1	0	0	0
Cc1c(CCOC(=O)C23CC4(C)CC(C)(CC(C)(C4)C2)C3)sc[n+]1CC(=O)c1ccccc1	98	0	100
COc1ccc(-n2nnnc2S(=O)(=O)Cc2ccc(C(=O)O)cc2)cc1	0	0	95
CCCOC(=O)C[N+](C)(C)CCOC1CC2CCC1(C)C2(C)C (stereo not given)	0	0	0
COc1ccc(C(=O)Nc2ccc(Cl)cn2)cc1Cl	0	0	0
O=c1c2ccccc2nc2c3ccccc3c(NCCN3CCOCC3)nn12	0	0	0
CCOc1ccc(S(=O)(=O)N2CCC(C(=O)NC3CC3)CC2)cc1Cl	0	0	0
CC1CCc2cc(F)cc3c(O)c(C(=O)NCC4CCCO4)c(=O)n1c23 (stereo not given)	0	0	0
Cc1cc(O)c(C2(O)C(=O)Nc3cc(Br)ccc32)cc1C (stereo not given)	0	0	0
CCC1(C)Cc2ccccc2-c2nc(-c3ccccc3)oc(=O)c21 (stereo not given)	0	0	85
COc1ccc(CN2CCN(C(=O)c3cccs3)CC2)cc1Br	0	0	0
Cc1ccc(S(=O)(=O)N2CCN(Cc3nc4ccccc4n3C)CC2)cc1	0	0	0
[O-]c1ccccc1-[n+]1c(-c2ccccc2)cc(-c2ccccc2)cc1-c1ccccc1	100.6	63.2	100.1
CC(C)Cn1c(=O)c(C(=O)Nc2cnccn2)c(O)c2ccccc21	0	0	0
CCc1sc(N(C(=O)Cc2ccccc2)c2cccc(F)c2)nc1-c1ccc(C)cc1	0	0	0
Cc1ccc(O)c(C(=O)CC(=O)c2cccc(F)c2)c1	0	0	100
CC(=O)c1cccc(NC(=O)/C=C/c2ccc([N+](=O)[O-])s2)c1	0	63	0
